# ROS inducer: inducers of reactive oxygen species in cancer cells; U2OS ROS induction, H2DCF-DA fluorescence; ROS induction (% of piperlongumine), % at 10 µM; 46,000 compounds, 2% hits; AID 624156; in the data active means ROS induction above about 79%, passing the limit was not always enough
# Numbers stand for hits; i = inactive. The entries come from a sample that favours hits as a whole.
SMILES,ROS inducer
COc1cccc(NC(=O)N(C)C[C@H]2OCc3cn(nn3)CCCC(=O)N([C@H](C)CO)C[C@@H]2C)c1,i
O=C(CSC(=S)N1CCOCC1)c1c[nH]c2ccccc12,i
C[C@@H]1CN([C@@H](C)CO)C(=O)CCCn2nncc2CO[C@@H]1CN(C)C(=O)Nc1ccc(N2CCCCC2)cc1,83
C=C1C(=O)O[C@@H]2/C=C(/C)[C@@H]3C/C=C(/C[C@@H](OC(=O)/C(=C/CO)CO)[C@@H]12)C[C@@](O)(C(C)C)C(=O)O3,i
CCC(C(=O)N1c2ccccc2Sc2ccc(C(F)(F)F)cc21)N1C(=O)c2ccccc2C1=O (stereo not given),i
CC(C)(C)c1ccc(OCC(=O)Nc2ccc3c(c2)oc2ccccc23)cc1,i
CN(c1ccc(Cl)cc1)S(=O)(=O)c1cccc(C(=O)Nc2ccccc2)c1,i
COc1ccc(NC(=O)Nc2ccc3c(c2)C(=O)N([C@H](C)CO)C[C@H](C)[C@@H](CN(C)C(=O)Nc2ccc4c(c2)OCO4)OCCCC[C@@H](C)O3)cc1,i
COc1ccc(CCNC(=S)NC(=O)c2ccc(Cl)cc2Cl)cc1OC,i
Cc1cc(C)c(C#N)c(SCCS(=O)(=O)c2nc3ccccc3s2)n1,141
Cc1ccccc1NC(=O)c1cnn2c(C(F)(F)F)cc(-c3ccco3)nc12,i
CCOC(=O)c1sc2cc(OC)ccc2c1Cl,i
CN(C(=O)c1ccccc1)c1ccccc1,i
COc1ccccc1CN(C)C[C@@H]1OCc2cnnn2CCCC(=O)N([C@H](C)CO)C[C@H]1C,i
O=c1cc(-c2ccccc2)nc(SCCOc2ccccc2F)[nH]1,i
C[C@@H]1CCCCO[C@H](CN(C)C(=O)c2ccccc2)[C@@H](C)CN([C@H](C)CO)C(=O)c2cc(NC(=O)NC3CCCCC3)ccc2O1,i
COc1ccc(-c2nc3ccc4ccccc4c3c3c2CCC3)cc1,138
N#Cc1c(C(F)(F)F)cc(-c2cccs2)nc1SCC(=O)c1ccccc1,746.9
Cc1ccc(C)n1-c1ccc(C(=O)OCC(=O)c2ccc(Cl)cc2)cc1,i
Cc1ccc(-c2nn3c(C)nnc3c3ccccc23)cc1S(=O)(=O)NCc1ccco1,125
C=CCN1C(=O)/C(=C/c2cc(C)n(CCOC)c2C)C(=O)NC1=S,102.5
O=C(Nc1cccc(Br)c1)C1C(c2ccccc2)=C1c1ccccc1,i
C=CCN(CC=C)CC(O)Cn1c(-c2ccc(OC)cc2)cc2ccccc21 (stereo not given),i
O=C(CCN(Cc1ccco1)S(=O)(=O)c1ccc(Cl)cc1)Nc1ccc(Cl)cc1,i
C[C@@H]1CCCCO[C@H](CN(C)Cc2ccccc2)[C@@H](C)CN([C@H](C)CO)C(=O)c2cc(NC(=O)c3ccncc3)ccc2O1,i
SMILES,ROS inducer
CCCCN(C)C(=O)Cn1ncc2c3ccccc3n(C)c2c1=O,i
CCCc1c(C(=O)OCC)c(C(=O)OCC)c2c(-c3ccccc3)nc(N3CCOCC3)nn12,114
CCOC(=O)c1c(C(C)(C)C)oc2ccc(OCc3ccc(C(=O)OC)cc3)cc12,i
COc1ccc(-n2c(SCC(=O)c3ccccc3)nnc2-c2ccncc2)cc1,i
C=CCn1c(SCC(=O)Nc2ccc(C)cc2)nnc1C1CC1,i
COc1ccc(NC(=O)c2ccccc2NC(=O)COc2ccc([N+](=O)[O-])cc2)cc1,i
Cc1nc(-c2ccccc2)sc1C(=O)C1C(=O)C(=O)N(CCCN2CCOCC2)C1c1cccs1 (stereo not given),115
Cc1cc(-c2nc(-c3ccnn3S(=O)(=O)c3cccc(C(F)(F)F)c3)cs2)no1,i
CC(C)Cc1nc2ccccc2n1Cc1ccccc1,i
O=C(CSc1nc2ccccc2[nH]1)n1c2ccccc2c2ccccc21,i
C[C@@H]1CCCCO[C@@H](CN(C)S(=O)(=O)c2cccs2)[C@@H](C)CN([C@H](C)CO)C(=O)c2cc(NS(=O)(=O)c3ccccc3)ccc2O1,i
CCC(Sc1nncn2c1cc1occc12)C(=O)Nc1ccccc1OC (stereo not given),i
C[C@@H]1CCCCO[C@@H](CN(C)CC2CC2)[C@@H](C)CN([C@H](C)CO)C(=O)c2cc(NS(=O)(=O)c3ccc(F)cc3)ccc2O1,i
Cc1cccc(NC(=O)C(C)C)c1,i
C[C@@H]1CN([C@@H](C)CO)C(=O)Cc2cc(NS(=O)(=O)c3ccccc3)ccc2O[C@@H]1CN(C)C(=O)Nc1cccc2ccccc12,i
O=C(O)COc1ccc(/C=C2\SC(=O)N(Cc3ccc(F)cc3)C2=O)cc1,i
C[C@H]1CN([C@@H](C)CO)C(=O)Cc2cc(NC(=O)Nc3cccc4ccccc34)ccc2O[C@@H]1CN(C)Cc1ccc(-c2ccccc2)cc1,132
CC(=O)N1CCOc2cc(S(=O)(=O)N3CCCCC3)ccc21,i
Cc1cc(/N=C\N(C)C)n2c(nc3ccccc32)c1C#N,i
O=C(Nc1ccc(-c2nc3ccccc3o2)cc1)c1ccccc1Cl,i
O=C(N/N=C/c1ccc(F)cc1)c1ccccn1,i
O=C(COc1ccccc1Cl)Nc1cccc(NC(=O)c2ccco2)c1,i
C[C@@H]1CCCCO[C@@H](CN(C)C(=O)C2CCCCC2)[C@@H](C)CN([C@H](C)CO)C(=O)c2cc(NC(=O)CCC(F)(F)F)ccc2O1,i
CC(C)(C)c1ccc(C(=O)N(CC#N)CC#N)cc1,i
NNC(=O)c1csc(-c2cccs2)n1,i
SMILES,ROS inducer
C[C@H](CO)N1C[C@H](C)[C@H](CN(C)Cc2ccc(C(F)(F)F)cc2)Oc2c(NC(=O)Nc3ccc4c(c3)OCO4)cccc2C1=O,i
COc1ccc(Cl)c(C(=O)OCC(=O)Nc2ccc(F)cc2)c1,i
Cc1ccc(S(=O)(=O)N(C)C[C@H]2Oc3ccc(NS(=O)(=O)c4cccs4)cc3CC(=O)N([C@@H](C)CO)C[C@H]2C)cc1,i
COc1ccccc1Nc1nc(N)nc(CSCCO)n1,123
Cc1nc(-c2ccccc2)sc1C(=O)C1C(=O)C(=O)N(CCCN2CCOCC2)C1c1ccco1 (stereo not given),i
CCCOC(=O)CSc1nc(N)c(C#N)c(-c2ccc(C)cc2)c1C#N,i
O=C1O[C@H](c2ccccc2)[C@H](c2ccccc2)N2[C@H]1[C@@H](C(=O)N1CCN(c3ncccn3)CC1)[C@]1(C(=O)Nc3ccc(C#CC4=CCCCC4)cc31)[C@H]2c1ccccc1OCCO,i
O=C(NC1CCCCC1)c1ccc(Cn2c(=S)[nH]c3ccccc3c2=O)cc1,i
COc1ccc(S(=O)(=O)Nc2ccc3c(c2)C(=O)N([C@H](C)CO)C[C@H](C)[C@@H](CN(C)S(=O)(=O)c2ccc(OC)cc2)OCCCC[C@@H](C)O3)cc1,i
O=C(NCCOc1ccccc1Cc1ccccc1)c1ccc(Br)cc1,i
C[C@H]1CN([C@@H](C)CO)C(=O)c2cccc(NC(=O)Nc3ccc(F)cc3)c2O[C@@H]1CN(C)Cc1ccc2c(c1)OCO2,i
N#Cc1cc2c(nc1SCCS(=O)(=O)c1nc3ccccc3s1)CCCC2,i
C[C@@H]1CN([C@H](C)CO)C(=O)c2cccc(NC(=O)Nc3ccc4c(c3)OCO4)c2O[C@@H]1CN(C)Cc1ccc2c(c1)OCO2,i
COCCOC(=O)N1C(=O)[C@@]2(c3cc(C#CC4=CCCCC4)ccc31)[C@H](c1ccc(OCCO)cc1)N1[C@H](c3ccccc3)[C@H](c3ccccc3)OC(=O)[C@H]1[C@@H]2C(=O)N1CCc2cc(OC)c(OC)cc2C1,i
Nc1nc(SC/C=C/c2ccccc2)nc2sc3c(c12)CCCC3,i
COc1ccc(S(=O)(=O)Nc2cccc3c2O[C@@H](CN(C)Cc2ccc(-c4ccccc4)cc2)[C@@H](C)CN([C@@H](C)CO)C3=O)cc1,i
Cc1ccccc1NC(=O)C1CCN(C(=O)c2cc3sccc3n2Cc2ccc(F)cc2)CC1,i
COc1ccc(C2=NN3COc4ccccc4C3C2)cc1 (stereo not given),i
C[C@H]1CN([C@@H](C)CO)C(=O)c2cccc(NC(=O)Nc3ccc4c(c3)OCO4)c2O[C@@H]1CN(C)Cc1ccc(C(=O)Nc2ccccc2N)cc1,123
O=C(CSc1nnc(-c2ccccc2)n1-c1ccccc1)Nc1ccc(Br)cc1,i
CCOC(=O)c1nnn2c1nc(SCC(N)=O)c1ccccc12,i
COc1ccc(C2C(C#N)=C(N)OC3NN=C(C)C32)cc1COc1cccc(Cl)c1 (stereo not given),i
CSC1=N/C(=C\c2ccc(Cl)cc2)C(=O)N1CCc1c[nH]c2ccccc12,i
C[C@@H]1CN([C@H](C)CO)C(=O)Cc2cc(NC(=O)Cc3cn(C)c4ccccc34)ccc2O[C@@H]1CN(C)Cc1ccncc1,i
C[C@@H]1CN([C@H](C)CO)C(=O)c2cccc(NC(=O)Nc3cccc4ccccc34)c2O[C@H]1CN(C)S(=O)(=O)c1ccc(F)cc1,110.5

# Source: PubChem
